According to ChEMBL document CHEMBL3988442, “University of Dundee, Small-Polar-MMV Screening Library” (2021):

Columns and labels:
[1] = molecular target: T1, Aspartate--tRNA(Asp/Asn) ligase (Mycobacterium tuberculosis (strain ATCC 25618 / H37Rv)) (UniProt P9WFW3); experiment: Assay for Asp RNA synthetase-1 from Mycobacterium tuberculosis; type: functional; set-up: scale not given: direction of the effect not stated beside the values; conditions: 30 µM; also: in the data most compounds retested in dose-response had high values
T1 sequence (whole entry): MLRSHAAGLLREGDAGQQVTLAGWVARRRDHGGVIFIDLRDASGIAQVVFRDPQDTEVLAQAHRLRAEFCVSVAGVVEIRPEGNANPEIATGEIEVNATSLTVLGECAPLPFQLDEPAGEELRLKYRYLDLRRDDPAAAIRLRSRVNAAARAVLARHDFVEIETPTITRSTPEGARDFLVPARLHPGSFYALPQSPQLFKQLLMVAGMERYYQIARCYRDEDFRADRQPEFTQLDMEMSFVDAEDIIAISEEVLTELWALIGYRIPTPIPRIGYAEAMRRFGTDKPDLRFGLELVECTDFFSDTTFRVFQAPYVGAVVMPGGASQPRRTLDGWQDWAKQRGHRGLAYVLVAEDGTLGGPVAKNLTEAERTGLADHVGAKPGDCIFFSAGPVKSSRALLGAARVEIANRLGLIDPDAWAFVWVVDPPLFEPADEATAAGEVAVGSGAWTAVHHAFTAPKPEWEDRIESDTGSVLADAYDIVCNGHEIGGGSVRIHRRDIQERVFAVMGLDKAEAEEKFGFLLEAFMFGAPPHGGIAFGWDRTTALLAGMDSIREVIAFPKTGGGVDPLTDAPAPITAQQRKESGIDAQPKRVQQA

[2] = molecular target: Shiga toxin 2 (Escherichia coli O157:H7) (UniProt P09385+P09386); experiment: E. coli 0.157:H7 Shiga Toxin SOP - stx2 screening assay; type: functional; set-up: scale not given: direction of the effect not stated beside the values; conditions: 30 µM

SMILES | Percent Effect [1] | Percent Effect [2]
CC(=O)N1CC(=O)N(c2ccccc2)CC12CCN(CC1CC1)C2 (stereo unspecified) | 13.8% | -1.67%
CN(C)S(=O)(=O)N1CCN(c2nccc(C(F)(F)F)n2)CC1 | -6.64% | -2.87%
COc1ccccc1C1(C(=O)NCCN2CCOCC2)CCOCC1 | 10.8% | 21.5%
Cc1nc(C2(O)CCCNCC2)sc1CCOc1ccc(Cl)cc1 (stereo unspecified) | -4% | -45.5%
CC(=O)N(Cc1noc(C)n1)C1CCN(Cc2cc(C)on2)C1 (stereo unspecified) | 4.07% | 11%
CCOCCn1nc(C)cc1C(=O)N1CCOCC(CO)C1 (stereo unspecified) | -1.08% | -28%
Cn1cc(CN2CCOC3(CCCN(C(=O)c4ccco4)C3)C2)cn1 (stereo unspecified) | -0.297% | -4.96%
Cc1nc(CN2C[C@@H]3CN(C(=O)c4cnccn4)C[C@@H]3C2)cs1 | -0.661% | 1.79%
CC(C)c1ccc(CN2CCC3(CCCN(c4nncs4)C3)C2)cc1 (stereo unspecified) | 1% | 5.96%
CC(C(=O)NCc1ccnc(Oc2ccc(F)cc2)c1)n1cncn1 (stereo unspecified) | -5.88% | 6.33%
COc1ccc(F)cc1C(C)NC(=O)Nc1nnc(C)s1 (stereo unspecified) | -0.889% | 15.6%
Cc1cc(C)n(CC2CCCN2C(=O)c2cc[nH]n2)n1 (stereo unspecified) | -3.22% | -26.2%
CC(NC(N)=O)C(=O)N1CCCN(Cc2nccn2C(C)C)CC1 (stereo unspecified) | 0.509% | 8.58%
Cc1nc(CNC(=O)NCC(O)c2ccc(F)c(F)c2)cs1 (stereo unspecified) | -2.91% | 4.89%
CN(Cc1cscn1)C1CCCN(Cc2noc(C3CC3)n2)C1 (stereo unspecified) | -2.67% | 0.508%
CC(OCC(F)(F)F)C(=O)N1CCN(S(C)(=O)=O)CC1 (stereo unspecified) | -0.604% | -10.8%
Cn1c(Cn2cccn2)nnc1C1CCCN(c2ccncc2F)C1 (stereo unspecified) | -0.254% | -2.56%
Cc1cccc2c1OCCC2NCc1c(C)nn(C)c1N(C)C (stereo unspecified) | 0.256% | 28.5%
CCc1ccc(CN2CCCC(CO)(CCOC)C2)cc1 (stereo unspecified) | -1.96% | -14%
CC(C)c1nc(CCNC(=O)NCc2ccnc(N(C)C)c2)cs1 | -0.713% | -13.1%
Cc1nc(CN2CCOC(c3nc(C(C)C)n[nH]3)C2)oc1C (stereo unspecified) | 0.999% | -9.33%
Cc1n[nH]c(C2CN(C(=O)CCc3ccco3)CCO2)n1 (stereo unspecified) | 7.13% | -9.36%
O=C(NCCNC(=O)c1scnc1Cl)c1ccccc1 | 2.84% | -34.6%
CCc1nccn1C1CCCN(C(=O)c2ccc3[nH]c(=O)[nH]c3c2)C1 (stereo unspecified) | -9.98% | -46.4%
CCn1cnnc1C1CCN(C(=O)c2ccc3cc[nH]c3c2)CC1 | -3% | -9.96%
Cc1cc(CC(=O)N2CCCC2c2nc(C(C)C)no2)on1 (stereo unspecified) | -3.79% | 8.6%

SMILES | Percent Effect [1] | Percent Effect [2]
Cc1ccc(C(=O)N2CCCC2c2nnc3n2CCCCC3)o1 (stereo unspecified) | -0.223% | -7.29%
COc1ccc(C)cc1CN(C)Cc1nc2c(cnn2C)c(=O)[nH]1 | 1.01% | 46.7%
Cc1noc(C(C)C)c1C(=O)NCCCN1CCCC1 | 5.49% | -21.7%
Cc1cncc(C2CCCN(C(=O)c3c[nH]c(=O)[nH]c3=O)C2)n1 (stereo unspecified) | 3.87% | 26.6%
Cc1ccc(CN(C)C(=O)CN2CCOC(Cn3cncn3)C2)o1 (stereo unspecified) | 2.6% | -9.96%
CC(O)CN1CCC(CNCc2cccc(OC(C)C)c2)CC1 (stereo unspecified) | 3.21% | -10.6%
c1ccc(N2CCCC3(COCCN(c4nccs4)C3)C2)nc1 (stereo unspecified) | 3.08% | -3.13%
Cc1ccc(F)cc1NC(=O)NCC(C)N1CCOCC1 (stereo unspecified) | -1.14% | -35%
Cc1cc(C)n(CC2CCCCN2C(=O)c2cnn(C)c2)n1 (stereo unspecified) | -5.01% | -14%
CC(C)N1CCCC(CCCc2ccccn2)(C(=O)O)C1 (stereo unspecified) | 1.98% | 9.97%
Cc1nccn1-c1cc(CNC(=O)C(C)(C)C)ccn1 | 10.6% | -3.04%
CC(C)c1nc2n(n1)CC(NCc1nnc(-c3ccco3)o1)CC2 (stereo unspecified) | -3.46% | 11.7%
CCc1ccc(C(=O)N2CCN(CC(C)O)CC2)o1 (stereo unspecified) | 0.745% | 5.26%
CCCS(=O)(=O)N1CCOCC2(CCN(c3ccccn3)C2)C1 (stereo unspecified) | -2.85% | -23.9%
COc1cccc(CN2CCCCCC2c2cccc(C)c2)c1O (stereo unspecified) | -0.481% | -68.7%
O=C(NCC1CCSCC1)N(CCCO)C1CCc2ccccc21 (stereo unspecified) | 6.01% | -37.4%
OC(CNCCn1cccn1)c1ccc2c(c1)OCCO2 (stereo unspecified) | -4.48% | 3.64%
c1cc2nc(C3CCN(CC4CC4)CC3)nn2cc1N1CCCC1 | -1.69% | -3.75%
COc1ccc(OC)c(CCNC(=O)NC(C)Cn2ccnc2)c1 (stereo unspecified) | -6.68% | 31%
CCOc1nnc(CN2CCC(N(C)Cc3noc(C)n3)C2)s1 (stereo unspecified) | 5.37% | 24.4%
Cc1nn(-c2ccccc2)c(C)c1CNC1CCc2ncnn2C1 (stereo unspecified) | -2.94% | 4.77%
CCN(CC)C(CNS(=O)(=O)c1ccc(C(=O)NC)cc1)c1ccco1 (stereo unspecified) | -2.1% | -17.4%
CC(Cn1cccn1)NC(=O)Nc1ccc(F)cc1 (stereo unspecified) | 1.84% | -31.3%
COCC(=O)N1CC[C@@H]2CN(Cc3cccc(Cl)c3)S(=O)(=O)[C@@H]2CC1 | 3.55% | -12.7%
O=C(Nc1ccc(N2CCCC2)nc1)N1CCc2ccccc2C1 | 2.91% | -147%
CN1CCOC(CNCc2cccc(OCc3ccccn3)c2)C1 (stereo unspecified) | -8.22% | -16.3%

SMILES | Percent Effect [1] | Percent Effect [2]
CCOc1ccccc1OC1CCN(C(=O)c2cc[nH]n2)CC1 | 0.989% | 39.1%
CCOc1ncccc1NC(=O)c1cc(C)c(C)s1 | -2.03% | 3.75%
CCn1c(N)nc2cc(C(=O)NCc3ccccc3Cl)cnc21 | 6.55% | -1.88%
Cc1cc(C)n(C2CN(CC(=O)N3CCOCC3)C2)n1 | -0.655% | 9.68%
CC1CCN(C(=O)c2cccc3ncccc23)CC1 | -1.51% | 5.74%
O=C(NCC1CC1)C1CN(C(=O)c2cccnc2)CC12CCOCC2 (stereo unspecified) | -2.58% | -10.2%
COC(=O)c1cc(C(=O)N2CCCCCC2)n(-c2ccccc2)n1 | -0.856% | 30.9%
O=C1CC(c2ccsc2)c2c(n(C3CCOCC3)[nH]c2=O)N1 (stereo unspecified) | -2.53% | -30.3%
CC(=O)N1CCC(Oc2ccc(Cl)cn2)CC1 | -6.73% | -4.66%
COc1cccc(CNCc2nnc3n2CC(C(F)(F)F)CC3)c1 (stereo unspecified) | -0.0987% | -19.1%
CC(C)c1cc(N2CCC(N)CC2)n2nccc2n1 | -0.232% | 19.8%
CN(C)CCCn1ccnc1C1CCCN(c2cc(N)ncn2)C1 (stereo unspecified) | -0.232% | 1.04%
CCc1nccn1C1CCCN(C(=O)Cc2cn3ccccc3n2)C1 (stereo unspecified) | 0.0146% | -20.4%
CC(C)c1ncncc1C(=O)N1CCN(Cc2cscn2)CC1 | -2.56% | -22.9%
O=C(c1ccc2c(c1)COC2)N1CCC(Nc2cccnn2)CC1 | -1.3% | -8.52%
Cc1nc(CN2CCOCC3(CCN(c4cccnc4)CC3)C2)cs1 | 1.87% | -2.54%
Cn1ncc2c(=O)[nH]c(CN3CCCC3CC3CCCCC3)nc21 (stereo unspecified) | -3.06% | 22.5%
CC(CNC(=O)c1ccc(F)cc1Cl)N1CCCC1 (stereo unspecified) | 0.39% | -4.69%
O=C(C1CC=CC1)N1CCC2(CC1)CN(Cc1ccccn1)CCO2 | -0.381% | 3.35%
O=C(C1CCOCC1)N1C[C@@H]2[C@@H](C1)OCC(=O)N2CC1CC1 | 3.77% | -0.921%
COc1ccc(-n2ncc(C(=O)NCC3COC(C)(C)O3)c2N)cc1 (stereo unspecified) | -2.49% | 7.2%
O=C(CCn1ccccc1=O)Nc1ccc(F)c(Cl)c1 | 5.06% | -7.92%
OCC1CCCN1c1cc(N2CCc3ccccc3C2)ncn1 (stereo unspecified) | 1.24% | -49.8%
CCC1CN(C(=O)Nc2cnc3c(cnn3C(C)C)c2)CCO1 (stereo unspecified) | 0.932% | 13.4%
CC(C)CNC(=O)Nc1ccc(CN2CCOC2=O)cc1 | 1.75% | -53.2%
NC(=O)c1ccc(CN2CCCC(O)C2)cc1 (stereo unspecified) | -3.73% | -9.74%

SMILES | Percent Effect [1] | Percent Effect [2]
COc1cccc(OCCNC(=O)CN2CCN(C)CC2C)c1 (stereo unspecified) | -3.03% | -14.9%
CCn1cc(CN2CCC(c3nnc(CN(C)C)n3CC)CC2)cn1 | -2.35% | -57.2%
Cc1cnn(CC2CCCN2C(=O)c2ccc(OC(C)C)nc2)c1 (stereo unspecified) | -4.48% | -35%
N#Cc1c(F)cccc1N1CCN(S(=O)(=O)c2cccs2)CC1 | 4.83% | -12.3%
CCOC1COC2(CCN(Cc3cccc(F)c3)CC2)C1 (stereo unspecified) | -3.19% | -3.58%
CN(C)c1ncc(-c2cc(C(=O)O)n(CC3CC3)c2)cn1 | 0.577% | 2.77%
CC(C)NC(=O)[C@@H]1CCO[C@@H]2CCN(c3ncccn3)C[C@H]21 | 4.69% | -19.4%
Cc1ccc(S(=O)(=O)Nc2ccc(-n3cccc3C(=O)O)c(C)c2)s1 | 4.34% | 18.8%
CS(=O)(=O)N1CCC2(CN(C(=O)c3cccnc3)C2)C1 | -2.07% | -24.7%
Cc1cc(C)n(C2CCCN(C(=O)c3cccc4[nH]ncc34)C2)n1 (stereo unspecified) | 7.59% | -6.75%
Cc1cnn(CC2CCCN2CCCc2nc3ccccc3o2)c1 (stereo unspecified) | 1.34% | -14.6%
CCN(C(=O)Nc1cccnc1OC)C1CC1 | -1.21% | -24.9%
CN(Cc1cccc(Cl)c1)S(=O)(=O)N1CCOCC1 | 2.4% | 7.77%
O=C(c1cnc(C2CC2)s1)N1CCCC(n2cccn2)C1 (stereo unspecified) | -2.52% | 24.9%
Cc1n[nH]c(C)c1NC(=O)CN1CCCC(CNC(=O)C(C)(C)C)C1 (stereo unspecified) | -4.35% | 19.6%
COCC1CN(C(=O)c2cccn2C)Cc2ncnn2C1 (stereo unspecified) | 12.6% | -34.6%
O=C(CCc1ccc(Cl)s1)N1CCCC(n2cncn2)C1 (stereo unspecified) | 2.08% | 5.05%
Cn1cc(CN2CCC3(C2)CN(Cc2ccsc2)C3)cn1 | 1.9% | -10.4%
CC(NC(=O)CCCOc1ccccc1Cl)c1ccncc1 (stereo unspecified) | 5.49% | -35%
N#Cc1cccnc1NCc1cccnc1N1CCC(C(N)=O)CC1 | 4.47% | -10.3%
Cc1ccn(CCC(=O)N2CCOC(c3nc(-c4cccs4)no3)C2)n1 (stereo unspecified) | -0.897% | 37.2%
CN(C)CCNC(=O)c1ccc(OC2CCN(S(C)(=O)=O)CC2)c(Cl)c1 | 1.85% | -25.9%
CNC(=O)[C@H]1C[C@H]2OCC[C@H]2N(Cc2ccc(C)o2)C1 | -1.06% | -4.41%
Cc1ccc(C(=O)N2Cc3c(CN4CCCCC4)nn(C)c3C2)cc1C | 4.62% | -4.53%
Cc1nn(C)c(C)c1C1CCCN1CCCc1nc2ccccc2o1 (stereo unspecified) | 3.71% | 7.57%
